# Measured values: PubChem BioAssay (NCI)
# “And” between values parts separate entries of the source, which are not always exact repeats. Equal values may be shown once. This is part of a sample that, as a whole, favours compounds with a hit. Of some 83,000 tested, about 20% had one in any assay.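 Cells were grown in 96-well plates and exposed to the test compound at a single concentration for 48 hours; results are reported as percent growth, with values below 10 considered active.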 Unmarked numbers belong to inactive results. The source made the active and inactive calls.
# Tested on: MDA-MB-468 breast
# Test: NCI-60 one-dose screen, 48 h (100 = growth as untreated, 0 = no growth, -100 = all killed)
# Details: 10 µM unless noted
row,SMILES,growth
1,CN1CCN(Cc2ccc(NC(=O)c3cncc(C#Cc4cnc5ccc(Cl)nn45)c3)cc2C(F)(F)F)CC1,-20.1% (active)
2,Nc1c(C(=O)Nc2ccccc2Cl)sc2nc3c(cc12)C(=O)CCC3,24.9%
3,NC1=NC(=O)C(c2ccccc2)(c2ccccc2)S1,111%
4,C=CC(=O)NCCOc1cccc(Nc2cc(NCCCNC(=O)C3CCC3)c(Br)cn2)c1,-59.5% (active)
5,Clc1ccc2c(NCCCN3CCN(c4nc(-n5ccnc5)nc5ccccc45)CC3)ccnc2c1,106%
6,COc1ccc(N=Cc2c(O)ccc3c2oc2cc(Cl)c(O)c(Cl)c23)cc1,72.5%
7,O=C(Nc1cn[nH]c1-c1nc2ccc(CN3CCOCC3)cc2[nH]1)NC1CC1,25.5%
8,CNC1(C#N)CCN(Cc2ccccc2)CC1,85.6%
9,CN(C)c1ccc(/C=C2/C=C(c3ccccc3)OC2=O)cc1,-8.42% (active)
10,Cc1ccc(N)cc1S(=O)(=O)O,127% and 110%
11,O=C1C(c2ccccc2)=C(N2CCc3ccccc32)OC1(Cl)Cl,78.4%
12,c1cnc2nc3c(cc2c1)oc1ccccc13,81%
13,Cc1c(-c2ccccc2)[nH]c2ccccc12,88.1%
14,O=Cc1ccc(O)c2ncccc12,27.4%
15,O=C(CCc1nnc2sc(COc3ccccc3)nn12)c1nc2ncccc2[nH]1,100%
16,CC(C)C(NC(=O)C1(NC(=O)OCc2ccccc2)CCCC1)C(=O)O (stereo not given),112%
17,COc1ccc(/C=C2\N=C(c3ccccc3)N(c3cc(OC)c(OC)cc3C(=O)N3N=C(C)CC3=O)C2=O)cc1,93%
18,CC[C@]1(O)C[C@@H]2CN(CCc3c([nH]c4ccccc34)[C@@](C(=O)OC)(c3cc4c(cc3OC)N(C)[C@H]3[C@@](O)(C(=O)OC)[C@H](OC(=O)CCCBr)[C@]5(CC)C=CCN6CC[C@]43[C@@H]65)C2)C1,31.8%
19,CN1/C(=C\C=C\C2=[N+](C)c3ccccc3C2(C)C)C(C)(C)c2ccccc21,-40.4% (active)
20,Cc1ccc(C(CN(C)C)C(=O)c2ccccc2)cc1 (stereo not given),4.73% (active)

row,SMILES,growth
1,CC1(C)CC(=O)c2c(nc3ccc(Cl)cc3c2-c2ccccc2)C1,92%
2,COc1ccc(C(C)c2cc(OC)c(OC)c(OC)c2)cc1 (stereo not given),41.6%
3,COc1ccccc1N1CCN(C(=O)c2ccc3nc(NC(=O)c4ccc(NCCc5ccccc5)c([N+](=O)[O-])c4)sc3c2)CC1,99.1%
4,O=C(Nc1ccccc1CNc1nc(Nc2ccc(OCCN3CCCC3)cc2)ncc1Cl)NC1CCCCC1,89.4%
5,CC1=C(NCCN2CCCC2)C(=O)c2c(OCc3ccc(C(F)(F)F)cc3)cccc2C1=O,82.2%
6,COC(=O)Nc1nc2ccc(C3(c4ccc(F)cc4)OCCO3)cc2[nH]1,23.3%
7,COc1ccc(NC2=C(I)C(=O)c3ncccc3C2=O)cc1,-58% (active)
8,O=C1Nc2ccccc2/C1=C\c1c(-c2ccccc2)nc2ccccn12,15.3%
9,Fc1ccc(CNc2c3ccccc3nc3ccccc23)c(F)c1,-4.03% (active)
10,O=C(/C(=C/c1ccc([N+](=O)[O-])cc1)SCc1ccc(F)cc1)c1ccc(F)cc1,83.7%
11,Fc1ccccc1/C=C(/C1=NCCN1)n1cnc2ccccc21,98.1%
12,CC(=O)Nc1nc(C)c(C(=O)NNC=O)s1,116%
13,Cc1onc(-c2ccccc2Cl)c1C(=O)N[C@@H]1C(=O)N2[C@@H]1SC(C)(C)[C@@H]2C(=O)O,109%
14,Cc1ccc(/C=C2\C(=O)N(C)c3ccc(S(=O)(=O)Nc4ccc(C(C)(C)C)cc4)cc32)s1,41.8%
15,O=C1c2cccc3cccc(c23)C(=O)N1C/C=C/c1ccc2c3c(cccc13)C(=O)N(CCO)C2=O,79.8%
16,COC(=O)c1cc(-c2cc(OC)c(OC)c(OC)c2)[nH]c1N/N=C/c1c(Cl)cccc1Cl,-9.15% (active)
17,O=C(Nc1ccc(C2=NCCCN2)cc1)Nc1ccc(C2=NCCCN2)cc1,42.2%
18,Cc1ccc2sc3c(c2c1)OC(N)=C(C#N)C3c1ccc(Cl)cc1 (stereo not given),-18.7% (active)
19,N#Cc1c(N)nc2c(c(-c3ccc(Cl)cc3)nn2-c2ccccc2)c1C#N,90.1% [100 µM]
20,N#Cc1cccc(/C=C(/C(=O)c2ccccc2)c2ccccc2)c1,48.9%
